Assay results reported in publication PMC5540273 (PLoS ONE, 2017).

Legend:
AAK1 = conditions: concentration: 1 μM, replicates: in singlicate; n = 1
ABL1-nonphosphorylated = conditions: concentration: 1 μM, replicates: in singlicate; n = 1
ABL1-phosphorylated = conditions: concentration: 1 μM, replicates: in singlicate; n = 1
ABL2 = conditions: concentration: 1 μM, replicates: in singlicate; n = 1
ACVR1B = conditions: concentration: 1 μM, replicates: in singlicate; n = 1
ACVR1 = conditions: concentration: 1 μM, replicates: in singlicate; n = 1
ACVR2A = conditions: concentration: 1 μM, replicates: in singlicate; n = 1
p38-alpha = tested on: T1, p38-alpha
T1 construct: gene MAPK14

p38-beta = tested on: T2, p38-beta
T2 construct: gene MAPK11
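Throughout, for %Inh: KINOMEscan kinase panel screen.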
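Throughout, for Kd: kd values determined as follow-up on hits from a single-replicate KINOMEscan panel screen.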

| SMILES | %Inh (AAK1) [%] | %Inh (ABL1-nonphosphorylated) [%] | %Inh (ABL1-phosphorylated) [%] | %Inh (ABL2) [%] | %Inh (ACVR1B) [%] | %Inh (ACVR1) [%] | %Inh (ACVR2A) [%] | Kd (p38-alpha) [nM] | Kd (ZAK) [nM] | Kd (p38-beta) [nM] |
| --- | --- | --- | --- | --- | --- | --- | --- | --- | --- | --- |
| Cl.NC(=O)c1cccc(Nc2nccc(Nc3ccc(Oc4cccc(Cl)c4)c(Cl)c3)n2)c1 [GW659008] | 14 | 0 | 0 | 20 | 0 | 29 | 0 | – | – | – |
| Fc1cc(Cl)ccc1Nc1ccnc2cc(-c3ccc(CN4CCCCC4)o3)ccc12 [GW560116] | 1 | 47 | 49 | 14 | 0 | 5 | 0 | – | – | – |
| COc1cccc(NC(=O)NC2CCN(c3ccnc(Nc4ccc(F)cc4)n3)C2)c1 (stereo not drawn) [GSK1379721] | 5 | 0 | 0 | 0 | 0 | 0 | 100 | – | – | – |
| CC1=C(C(=O)Nc2cc3cn[nH]c3cc2F)C(c2ccc(C(F)(F)F)cc2)CC(=O)N1 (stereo not drawn) [GSK429286] | 0 | 0 | 0 | 19 | 0 | 0 | 83 | – | – | – |
| O=C1NC(=O)C(N2CCc3ccccc32)=C1c1ccccc1Cl [SB-373598] | 7 | 12 | 97.7 | 15 | 35 | 27 | 25 | – | – | – |
| COc1ccccc1CNC(=O)c1cc(C(=O)c2ccccc2C)c[nH]1 [GSK364507] | 2 | 0 | 0 | 21 | 0 | 0 | 0 | 270 | – | – |
| CS(=O)(=O)c1ccc(-c2c(-c3ncn[nH]3)sc(N3CCOCC3)c2C#N)cc1 | 18 | 30 | 13 | 7 | 14 | 0 | 0 | – | – | – |
| COc1cc2ncnc(Nc3ccc4nc(-c5ccccc5)[nH]c4c3)c2cc1OC.Cl [GW282450] | 6 | 0 | 0 | 5 | 0 | 0 | 0 | – | – | – |
| Cc1csc(-c2nc(Nc3ccncc3)c3ccccc3n2)n1 [GW869640] | 31 | 31 | 15 | 7 | 94.7 | 0 | 3 | – | – | – |
| COc1cccc(-c2cc(-c3c[nH]nc3-c3ccccn3)ccn2)c1 [GW680338] | 4 | 0 | 3 | 0 | 50 | 24 | 9 | – | – | – |
| COc1cc2ncn(-c3cc(OCC4CCCO4)c(C(N)=O)s3)c2cc1OC (stereo not drawn) [GSK204607] | 17 | 0 | 0 | 0 | 0 | 46 | 0 | – | – | – |
| COc1ccc(Nc2nccc(NCCNC(=O)Nc3ccccc3F)n2)cc1 [GSK1379901] | 80 | 0 | 1 | 0 | 0 | 21 | 0 | – | – | – |
| C[C@@H]1CCCCN1c1cc(-c2ccc3c(N)n[nH]c3c2)nc(N)n1 [GSK2258759] | 43 | 0 | 0 | 0 | 0 | 24 | 0 | 2100 | – | – |
| CS(=O)(=O)c1ccc(-c2nc3n(c2-c2ccncc2)CCC3)cc1 [SKF-105942] | 14 | 0 | 8 | 9 | 0 | 10 | 0 | – | – | – |
| CC(C)(C)c1ccc(C(=O)Nc2cn3cc(Cl)ccc3n2)cc1 | 0 | 35 | 0 | 0 | 0 | 0 | 0 | – | – | – |
| O=C(O)COc1ncnc2cc(-c3ccc4[nH]ncc4c3)sc12 | 52 | 33 | 7 | 0 | 31 | 1 | 4 | – | – | – |
| CN(C)CCN(C)C(=O)c1cc(-c2ccncc2)c(-c2ccc(Cl)c(O)c2)o1.Cl.Cl [SB-710397] | 6 | 2 | 6 | 17 | 0 | 0 | 0 | 740 | – | – |
| Cc1cccc(-c2cc(Nc3ccncc3)c3ccccc3n2)n1 [GSK223675] | 12 | 0 | 0 | 0 | 88 | 0 | 0 | – | > 10000 | – |

| SMILES | %Inh (AAK1) [%] | %Inh (ABL1-nonphosphorylated) [%] | %Inh (ABL1-phosphorylated) [%] | %Inh (ABL2) [%] | %Inh (ACVR1B) [%] | %Inh (ACVR1) [%] | %Inh (ACVR2A) [%] | Kd (p38-alpha) [nM] | Kd (ZAK) [nM] | Kd (p38-beta) [nM] |
| --- | --- | --- | --- | --- | --- | --- | --- | --- | --- | --- |
| COC(=O)c1c(-c2ccccc2)c2cc(C(=O)O)ccc2c(=O)n1Cc1ccccc1 | 3 | 77 | 7 | 7 | 9 | 0 | 36 | – | – | – |
| CCn1c(-c2ccccn2)nc2cnccc21 [SB-736398] | 0 | 0 | 4 | 0 | 0 | 18 | 0 | – | – | – |
| Cc1c(O)cccc1Nc1ccnc2ccc(C(F)(F)F)cc12.Cl [GW466413] | 0 | 42 | 70 | 43 | 0 | 73 | 13 | – | – | – |
| Cc1cccc(-c2nc(-c3ccc(S(C)(=O)=O)cc3)sc2-c2ccnc(NCCc3ccccc3)c2)c1 | 12 | 90.7 | 21 | 0 | 8 | 0 | 0 | 1900 | – | – |
| Cc1cccc(-c2nc(Nc3ccc4[nH]ncc4c3)c3ccccc3n2)n1 [GW857175] | 0 | 19 | 14 | 3 | 100 | 0 | 0 | – | – | – |
| COc1ccc(CNC(=O)NC2CCN(c3ccnc(Nc4cc(OC)c(OC)c(OC)c4)n3)C2)cc1 (stereo not drawn) [GSK1379748] | 49 | 0 | 0 | 0 | 0 | 15 | 0 | – | – | – |
| O=C(Nc1n[nH]c2cc(-c3cccc(F)c3F)ccc12)C1CC1 [SB-733894] | 100 | 45 | 40 | 0 | 21 | 24 | 17 | – | – | – |
| Cl.c1ccc(-c2n[nH]cc2-c2ccnc(-c3ccc(CN4CCOCC4)cc3)c2)nc1 [GW776245] | 25 | 62 | 61 | 0 | 80 | 7 | 11 | – | – | – |
| COc1cc2nccc(Nc3ccc(NC(=O)c4ccc(C)cc4)c(O)c3)c2cc1OC.Cl [GW440132] | 12 | 28 | 0 | 16 | 13 | 0 | 0 | – | – | – |
| Cc1nnc(-c2ccc3occ(-c4ccc(S(C)=O)cc4)c3c2)[nH]1 (stereo not drawn) | 25 | 17 | 0 | 7 | 0 | 0 | 23 | – | – | – |
| Cc1cccc(-c2nc(C)cc(Nc3ccncc3)n2)n1 [GSK257997] | 99.8 | 0 | 0 | 6 | 78 | 15 | 0 | – | – | – |
| Cc1ccc(-c2cc(-c3c[nH]nc3-c3ccccn3)ccn2)cc1 [GW684088] | 22 | 35 | 21 | 0 | 65 | 29 | 0 | – | – | – |
| Cc1c(Cn2ccn3c(=O)cc(N4CCOCC4)nc23)cccc1C(F)(F)F [GSK2289044] | 16 | 0 | 0 | 0 | 0 | 3 | 0 | – | – | – |
| Cc1cccc(-c2nc(Nc3cccc(C(N)=O)c3)c3ccccc3n2)n1 [GW876019] | 0 | 25 | 20 | 15 | 83 | 0 | 12 | – | – | – |
| Clc1cc(Cl)cc(Nc2ccnc(Nc3cc(Cl)cc(Cl)c3)n2)c1 [GSK175726] | 0 | 68 | 51 | 29 | 28 | 58 | 0 | – | – | – |
| Cc1ccc(NC(=O)Nc2cc(C(C)(C)C)nn2-c2ccccc2)cc1 [GSK1014915] | 0 | 0 | 2 | 14 | 0 | 7 | 6 | 58 | – | 540 |
| CCCc1ccc(S(=O)(=O)NC2CCN(c3ccnc(Nc4ccc(F)cc4)n3)C2)cc1 (stereo not drawn) [GSK1379715] | 1 | 0 | 0 | 6 | 0 | 16 | 0 | – | – | – |
